# Assay results taken from PubChem BioAssay (NCATS).
# Values without a mark were called inactive. Records with an inconclusive call do not appear. Where a call stands in place of a potency, no number is given. The source made the active and inactive calls. Calls follow the shape of the dose curve; as a rule, active = well fitted curve in the direction sought with a large enough effect; inconclusive = small, poorly fitted or top-dose-only effect, or another doubt; inactive = no such curve, though single readings can be large; an effect the other way counts as inactive or inconclusive.
# Assays:
# [1] = P-glycoprotein substrates identified in KB-8-5-11 adenocarcinoma cell line, qHTS therapeutic library screen (AID 1346987); also: nearly all actives have a fitted effect of over 65% in size; also: potency is read from the fitted curve at half-maximal effect
# In short: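 KB-8-5-11: colchicine-selected sub-line of KB-3-1 over-expressing P-gp; assay medium lacked colchicine. 72 h drug exposure at 37 degree C, CellTiter-Glo.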
# [2] = test system: Zika virus NS2B-NS3 protease (linked construct); test: Primary screen NINDS Rhodamine qHTS for Zika virus inhibitors (AID 1347160); also: nearly all actives have a fitted effect of over 55% in size
# In short: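 Purified NS2B-NS3 protease with the NS2B hydrophilic domain joined by a flexible linker (25 nM) in 10 mM Tris-HCl pH 8.0, 0.01% Tween 20, preincubated 15 min at RT with compound; Rhodamine110 peptide substrate 1.5 µM; fluorescence change over 15 min; 4-parameter Hill fit.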
# [3] = molecular target: Calcium and integrin-binding protein 1 (Homo sapiens) (UniProt Q99828); test: Primary qHTS for Identification of Calcium Integrin Binding Protein 1 (CIB1) Competitor (AID 1508620);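 also: GST tagged CIB1 binding a fluorescein labelled alphaIIb integrin peptide tracer; top concentration of the series differs between compounds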
# Calcium and integrin-binding protein 1 (Homo sapiens), sequence (Q99828 whole entry, looked up): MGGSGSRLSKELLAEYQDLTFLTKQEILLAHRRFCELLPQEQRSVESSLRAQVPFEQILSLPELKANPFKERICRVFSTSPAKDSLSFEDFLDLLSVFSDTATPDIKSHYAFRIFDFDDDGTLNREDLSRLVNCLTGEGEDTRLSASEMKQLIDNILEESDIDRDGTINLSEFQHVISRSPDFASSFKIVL
# In short: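 Fluorescence polarization competition: GST-tagged CIB1 (1 uM final) preincubated with compound 15 min at room temperature, then FITC-labelled alphaIIb peptide (100 nM final) added. After 15 min at room temperature, polarization read at Ex 480/Em 540.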
# [4] = molecular target: Glutathione peroxidase 1 (Homo sapiens) (UniProt P07203); test: Primary qHTS Assay for Inhibitors of Recombinant Selenoprotein Glutathione Peroxidase 1 (GPX1) (AID 1845191); also: nearly all actives have a fitted effect of over 65% in size
# Glutathione peroxidase 1 (Homo sapiens), sequence (P07203 whole entry, looked up): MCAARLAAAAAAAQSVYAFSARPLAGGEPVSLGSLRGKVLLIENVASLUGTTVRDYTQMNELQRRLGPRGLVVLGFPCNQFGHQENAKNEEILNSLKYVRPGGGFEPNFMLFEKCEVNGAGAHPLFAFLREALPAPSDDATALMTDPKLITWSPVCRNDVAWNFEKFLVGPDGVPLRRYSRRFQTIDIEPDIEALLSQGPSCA
# In short: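 GR-coupled assay: compounds preincubated 30 min at room temperature with GPX1, then reaction started with CHP; final 10 nM GPX1, 1 mM GSH, 0.5 mM CHP, 0.5 mM NADPH, 100 nM GR, 0.01% BSA, pH 7.5 Tris buffer. NADPH fluorescence (340/450 nm) read at 0 and 15 min.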
# [5] = molecular target: Phospholipid hydroperoxide glutathione peroxidase GPX4 (Homo sapiens) (UniProt P36969); test: Primary qHTS Assay for Inhibitors of Recombinant Selenoprotein Glutathione Peroxidase 4 (GPX4) (AID 1845192); also: nearly all actives have a fitted effect of over 65% in size
# Phospholipid hydroperoxide glutathione peroxidase GPX4 (Homo sapiens), sequence (P36969 whole entry, looked up): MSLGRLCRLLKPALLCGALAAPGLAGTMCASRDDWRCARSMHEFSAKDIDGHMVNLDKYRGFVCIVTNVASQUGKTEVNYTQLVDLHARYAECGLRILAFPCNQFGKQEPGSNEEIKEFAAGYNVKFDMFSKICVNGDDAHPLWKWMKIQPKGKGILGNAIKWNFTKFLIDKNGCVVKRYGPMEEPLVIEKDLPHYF
# In short: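 GR-coupled assay: recombinant GPX4 preincubated 30 min with compound at room temperature; final 200 nM GPX4, 1 mM GSH, 0.5 mM cumene hydroperoxide, 0.5 mM NADPH, 100 nM GR, 0.01% BSA, pH 7.5 Tris. NADPH fluorescence (340/450 nm) read at 0 and 15 min.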
# [6] = molecular target: Luciferin 4-monooxygenase (Photinus pyralis) (UniProt P08659); test: Primary firefly luciferase (FLuc) qHTS assay for identification of artifact compounds. (AID 1845220); settings: outcome: dose series up to 54.1 µM unless noted; also: nearly all actives have a fitted effect of over 60% in size
# In short: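 Titrated compounds were incubated 15 min at RT, protected from light, with luciferin and ATP at 10 uM; reaction started with 10 nM FLuc, luminescence imaged at 5 min, and concentration-response fitted by Hill equation.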
# [7] = test system: Nanoluciferase (engineered Oplophorus gracilirostris luciferase); test: Primary Nanoluciferase (NLuc) qHTS assay for identification of artifact compounds. (AID 1845222);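 also: NLuc secreted into diluted conditioned medium of S16 cells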
# In short: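 qHTS format, against NLuc in S16 cell-conditioned medium. Nano-Glo substrate 1:100 was added after 15 min at room temperature. Luminescence was taken after a further 5 min.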
# CRL-7250 = normal cell line; test: Cytotoxic Profiling of Annotated Libraries Using Quantitative High-Throughput Screening (AID 1296008); settings: Five cell lines viability, CellTiter-Glo ATP luminescence, 48-72 h; max response: hits give low values; also: nearly all actives have a fitted effect of over 60% in size; also: potency is read from the fitted curve at half-maximal effect
# In short: (§1)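 Cells exposed to compounds for 48 or 72 hr at 37 degrees Celsius. Viability read as ATP-coupled luminescence with CellTiter-Glo after 10 min at room temperature.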
# CAOV3 = test: Primary qHTS to identify gynecologic anti-cancer compounds using libraries of approved drugs and bioactive compounds (AID 1345084); settings: Gynecologic cancer cell panel viability, ATPlite luminescence, 48 h; series mostly up to 57.5 µM; also: nearly all actives have a fitted effect of over 55% in size; also: potency is read from the fitted curve at half-maximal effect
# In short: (§2)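 ATP-based viability (ATPlite), 1,000 cells/well, 16 h pre-incubation, 48 h compound at 37 C, 5% CO2, 15 min RT before read.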
# CASKI = test: as above; settings: Gynecologic cancer cell panel viability, ATPlite luminescence, 48 h; series mostly up to 57.5 µM
# In short: as §2
# OV90 = test: as above; settings: Gynecologic cancer cell panel viability, ATPlite luminescence, 48 h; series mostly up to 57.5 µM
# In short: as §2
# PA-1 = test: as above; settings: Gynecologic cancer cell panel viability, ATPlite luminescence, 48 h; series mostly up to 57.5 µM
# In short: as §2
# Tov-21-G = test: as above; settings: Gynecologic cancer cell panel viability, ATPlite luminescence, 48 h; series mostly up to 57.5 µM
# In short: as §2
# C33A = test: as above; settings: Gynecologic cancer cell panel viability, ATPlite luminescence, 48 h; series mostly up to 57.5 µM
# In short: as §2
# Es-2 = test: as above; settings: Gynecologic cancer cell panel viability, ATPlite luminescence, 48 h; series mostly up to 57.5 µM
# In short: as §2
# JEG-3 = test: as above; settings: Gynecologic cancer cell panel viability, ATPlite luminescence, 48 h; series mostly up to 57.5 µM
# In short: as §2
# Tov112D = test: as above; settings: Gynecologic cancer cell panel viability, ATPlite luminescence, 48 h; series mostly up to 57.5 µM
# In short: as §2
# HeLa = test: as above; settings: Gynecologic cancer cell panel viability, ATPlite luminescence, 48 h; series mostly up to 57.5 µM
# In short: as §2
# Hek293T = test: as above; settings: Gynecologic cancer cell panel viability, ATPlite luminescence, 48 h, control line for the selectivity index; series mostly up to 57.5 µM
# In short: as §2
# NIH3T3 = test: Cytotoxic Profiling of Annotated Libraries Using Quantitative High-Throughput Screening (AID 1296008); settings: Five cell lines viability, CellTiter-Glo ATP luminescence, 48-72 h; max response: hits give low values; also: nearly all actives have a fitted effect of over 60% in size; also: potency is read from the fitted curve at half-maximal effect
# In short: as §1
smiles,measurement,setting,value
COC1CCCC(C)OC(=O)Cc2cc(O)cc(O)c2C(=O)C1 (stereo not given),Potency,[1],4.04 µM (active)
same,Potency,[2],inactive
same,Potency,[3],inactive
same,Potency,[4],inactive
same,Potency,[5],inactive
same,outcome,[6],inactive
same,Potency,[7],inactive
same,Potency,CRL-7250,14.3 µM (active)
same,Potency,CAOV3,inactive
same,Potency,CASKI,inactive
same,Potency,OV90,inactive
same,Potency,PA-1,11.2 µM (active)
same,Potency,Tov-21-G,inactive
CC(C)[C@H]1OC(=O)[C@H](Cc2ccccc2)N(C)C(=O)[C@@H](C(C)C)OC(=O)[C@H](Cc2ccccc2)N(C)C(=O)[C@@H](C(C)C)OC(=O)[C@H](Cc2ccccc2)N(C)C1=O,Potency,[1],4.85 µM (active)
same,Potency,[2],inactive
same,Potency,[3],inactive
same,Potency,[5],inactive
same,outcome,[6],inactive
same,Potency,[7],inactive
same,Potency,CRL-7250,4.85 µM (active)
same,Potency,C33A,inactive
same,Potency,CAOV3,inactive
same,Potency,CASKI,inactive
same,Potency,Es-2,inactive
same,Potency,JEG-3,inactive
same,Potency,OV90,inactive
same,Potency,PA-1,7.94 µM (active)
same,Potency,Tov-21-G,inactive
same,Potency,Tov112D,inactive
C#C[C@]1(O)CC[C@H]2[C@@H]3CC[C@H]4Cc5nc6nc7ccccc7n6cc5C[C@]4(C)[C@H]3CC[C@@]21C,Potency,[1],20.6 µM (active)
same,Potency,[3],inactive
same,Potency,[4],inactive
same,Potency,[5],inactive
same,outcome,[6],inactive
same,Potency,[7],inactive
same,max response,CRL-7250,1.18%
same,Potency,C33A,inactive
same,Potency,CAOV3,inactive
same,Potency,CASKI,inactive
same,Potency,Es-2,inactive
same,Potency,HeLa,inactive
same,Potency,Hek293T,inactive
same,Potency,JEG-3,inactive
same,Potency,OV90,inactive
same,Potency,PA-1,inactive
same,Potency,Tov112D,inactive
CCCCCn1cc(C(=O)Oc2cccc3cccnc23)c2ccccc21,Potency,[1],inactive
same,Potency,[2],inactive
same,Potency,[3],inactive
same,Potency,[4],inactive
same,Potency,[5],inactive
same,outcome,[6],inactive
same,Potency,[7],inactive
same,outcome,CRL-7250,inactive
same,max response,NIH3T3,-5.3%
same,Potency,C33A,inactive
same,Potency,CAOV3,inactive
same,Potency,CASKI,inactive
same,Potency,Es-2,inactive
same,Potency,HeLa,inactive
same,Potency,Hek293T,inactive
same,Potency,JEG-3,inactive
same,Potency,OV90,inactive
same,Potency,PA-1,inactive
same,Potency,Tov-21-G,inactive
same,Potency,Tov112D,inactive
CC1=CC(=O)[C@@H](O)[C@@]2(C)C1C[C@H]1OC(=O)[C@H](O)[C@@]3(O)[C@@H](C)[C@@H](O)[C@H](O)C2[C@@]13C (stereo not given in full),Potency,[2],inactive
same,Potency,[3],inactive
same,Potency,[4],inactive
same,Potency,[5],inactive
same,outcome,[6],inactive
same,Potency,[7],inactive
same,Potency,CRL-7250,2.86 µM (active)
same,Potency,CASKI,inactive
same,Potency,JEG-3,inactive
same,Potency,Tov-21-G,11.2 µM (active)
CCOc1ccc(Oc2ccc(OCc3cc(F)ccc3F)cc2)c(N)c1,Potency,[1],inactive
same,Potency,[2],inactive
same,Potency,[3],inactive
same,Potency,[4],inactive
same,Potency,[5],inactive
same,outcome,[6],inactive
same,Potency,[7],inactive
same,outcome,CRL-7250,inactive
same,max response,NIH3T3,-0.81%
same,Potency,C33A,inactive
same,Potency,CAOV3,inactive
same,Potency,CASKI,inactive
same,Potency,Es-2,inactive
same,Potency,HeLa,inactive
same,Potency,Hek293T,inactive
same,Potency,JEG-3,inactive
same,Potency,OV90,inactive
same,Potency,PA-1,inactive
same,Potency,Tov-21-G,inactive
same,Potency,Tov112D,inactive
Fc1cc(F)c2c(c1)C1C=CCC1C(c1cccnc1)N2 (stereo not given),Potency,[1],4.61 µM (active)
same,Potency,[2],inactive
same,Potency,[3],inactive
same,Potency,[5],inactive
same,outcome,[6],inactive
same,Potency,[7],inactive
same,Potency,CRL-7250,5.8 µM (active)
same,Potency,C33A,22.4 µM (active)
same,Potency,HeLa,10 µM (active)
same,Potency,PA-1,17.8 µM (active)
CN(C(=O)C(c1ccccc1)c1ccccc1)[C@H](CN1CC[C@H](O)C1)c1ccccc1,Potency,[2],inactive
same,Potency,[3],inactive
same,Potency,[4],inactive
same,Potency,[5],inactive
same,outcome,[6],inactive
same,Potency,[7],inactive
same,outcome,CRL-7250,inactive
same,max response,NIH3T3,3.64%
same,Potency,C33A,inactive
same,Potency,CAOV3,inactive
same,Potency,CASKI,inactive
same,Potency,Es-2,inactive
same,Potency,HeLa,inactive
same,Potency,Hek293T,inactive
same,Potency,JEG-3,inactive
same,Potency,OV90,inactive
same,Potency,PA-1,inactive
same,Potency,Tov-21-G,inactive
same,Potency,Tov112D,inactive
C[C@]12CC[C@H](O)C[C@@H]1CC[C@@H]1[C@@H]2CC[C@]2(C)[C@@H](C3=CC(=O)OC3)CC[C@]12O,Potency,[1],11.4 µM (active)
same,Potency,[2],inactive
same,Potency,[3],inactive
same,Potency,[4],inactive
same,Potency,[5],inactive
same,outcome,[6],inactive
same,Potency,[7],inactive
same,Potency,CRL-7250,4.53 µM (active)
same,max response,NIH3T3,3.54%
same,Potency,C33A,7.94 µM (active)
same,Potency,CASKI,inactive
same,Potency,Es-2,8.91 µM (active)
same,Potency,JEG-3,inactive
same,Potency,OV90,inactive
C=C1C2(C)CC3C(C)(O)C4=CC(=O)OC(C)(C)C4=CCC3(C)C13C(=O)OC(C)C3(O)C2=O (stereo not given),Potency,[1],inactive
same,Potency,[5],inactive
same,outcome,[6],inactive
same,Potency,[7],inactive
same,max response,CRL-7250,-8.29%
same,max response,NIH3T3,-1.67%
same,Potency,C33A,inactive
same,Potency,CAOV3,inactive
same,Potency,CASKI,inactive
same,Potency,Es-2,inactive
same,Potency,HeLa,inactive
same,Potency,Hek293T,inactive
same,Potency,JEG-3,inactive
same,Potency,OV90,inactive
same,Potency,PA-1,inactive
same,Potency,Tov-21-G,inactive
same,Potency,Tov112D,inactive
CN1C(=O)N(c2ccc(C#N)c(C(F)(F)F)c2)C(=O)[C@@]1(CO)c1ccccc1,Potency,[1],inactive
same,Potency,[3],inactive
same,Potency,[4],inactive
same,Potency,[5],inactive
same,outcome,[6],inactive
same,Potency,[7],inactive
same,outcome,CRL-7250,inactive
same,max response,NIH3T3,4.41%
same,Potency,C33A,inactive
same,Potency,CAOV3,inactive
same,Potency,CASKI,inactive
same,Potency,Es-2,inactive
same,Potency,HeLa,inactive
same,Potency,Hek293T,inactive
same,Potency,JEG-3,inactive
same,Potency,OV90,inactive
same,Potency,PA-1,inactive
same,Potency,Tov-21-G,inactive
same,Potency,Tov112D,inactive
CCCCCCC1C(=O)O[C@H](C)[C@H](NC(=O)c2cccc(NC=O)c2O)C(=O)O[C@@H](C)[C@@H]1OC(=O)CC(C)C (stereo not given in full),Potency,[5],inactive
same,outcome,[6],inactive
same,Potency,[7],inactive
same,Potency,CRL-7250,0.58 µM (active)
same,Potency,CAOV3,3.16 µM (active)
same,Potency,CASKI,1 µM (active)
same,Potency,Es-2,0.355 µM (active)
same,Potency,JEG-3,inactive
same,Potency,OV90,0.355 µM (active)
same,Potency,Tov112D,inactive
CN1CCCCC1Cn1cc(C(=O)c2cc([N+](=O)[O-])ccc2I)c2ccccc21 (stereo not given),Potency,[1],inactive
same,Potency,[2],inactive
same,Potency,[3],inactive
same,Potency,[4],inactive
same,Potency,[5],inactive
same,outcome,[6],inactive
same,Potency,[7],inactive
same,max response,CRL-7250,2.06%
same,outcome,NIH3T3,inactive
same,Potency,C33A,inactive
same,Potency,CAOV3,inactive
same,Potency,CASKI,inactive
same,Potency,Es-2,inactive
same,Potency,HeLa,inactive
same,Potency,Hek293T,inactive
same,Potency,JEG-3,inactive
same,Potency,OV90,inactive
same,Potency,PA-1,inactive
same,Potency,Tov-21-G,inactive
same,Potency,Tov112D,inactive
